Results as given in the supplement of paper PMC6555819.

These sequences were tested on PPARa:RXRa (NR concentration 270 nM, RXRa partner concentration 90 nM) (assay: PBM binding z-score (relative to random genomic background probes); higher = stronger binding; sequences stand for … in GC…GCGATTGACAGCGTAGAATGAAGG).
In short: (§1)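 The probes on custom Agilent 4×180K protein-binding microarrays were double-stranded, with 34-nt variable regions bearing direct-repeat seeds, single-nucleotide variants, half-site ablations and random human genomic background sequences. Incubation lasted 1 h with ligand-free nuclear receptor dimers in PBS pH 7.4, 2% milk, 0.02% Triton X-100, 1 mM DTT, 0.2 mg/mL BSA and 0.4 mg/ml salmon testes DNA. Antibodies against each partner (one per run) detected bound dimers, and fluorescence scans were regression-normalized. Binding z-scores take the random background probes as reference.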
TCTTGTAGATCAAGCAGGTTAATAAAGCCTGAGT gave a PBM binding z-score of 0.639. CCAGACAGGTGAAAGGTACCTCAGTCTGGTACGC gave a PBM binding z-score of 2.28. With CGTCCAAGGGCATAGGAGGTCAGTGAAGACAGAT the PBM binding z-score was 3.11. CAAACTAGGTCACGATAGGTCAAAGTCGAATGAC showed a PBM binding z-score of 6.14. TCTCGGAGGACACCAAGGTCAGAGCTTTCCAGAG was tested, and the PBM binding z-score was 1.86. TCATATAGGTAAAGGTGAAAGGCGAACGATATGA gave a PBM binding z-score of 3.4. With CGAACGAGGGCATGAGTTGATCGCAAATGCCGAT the PBM binding z-score was 1.45. GCTCCTAGGTCAACTGATGGTCAGCTAAAGCTCG showed a PBM binding z-score of 4.1. Work on AGTCAAAGTTCATCTAGCTAACGTAAGATATGCT yielded a PBM binding z-score of 4.45. Work on TTTCCAAGGTGAGCTGAGGTCGTTGATCCAACTC yielded a PBM binding z-score of 1.94. With CCTAGCAGGCCAATCTGGGTTACTCAAGGCTTGA the PBM binding z-score was 1.18. In the case of TCTGCTAGGTCAGTAGGTCAGCTAACGAGCTGCC, the PBM binding z-score is reported as 3.55. In the case of CGTCCAAGGTCAAGGACAGTGAAAGAGACTCGAA, the PBM binding z-score is reported as 5.57. For CTCAAAAGGTCGTGCTCAGGTGAGTATACCAAAC, the PBM binding z-score was 4.98. Sequence ACTAGAAGGCCAAGTTTGGGTCACTCAAACAAAG has a PBM binding z-score of 1.52. GCAGACAGGTGAGACGCAGGTAACTCAGGGTGGC was tested, and the PBM binding z-score was 0.164. ACTAGCAGGCCAAGGGTCAATCAAGATTAGTCCG gave a PBM binding z-score of 4.64. Work on AGTGAAAGTTCATCTAGGTAACGTAAGATATGCT yielded a PBM binding z-score of 4.52. CAAACTAGGTCACAGGAAGGTCAAAGTCCGCATG gave a PBM binding z-score of 6.19. Work on CGTCCAACGTCAATGCTAGGTCAGTGAAAGCATT yielded a PBM binding z-score of 0.371. For AATGCAGGGTCACTAGGCCAGAGTAGGTACGAAT, the PBM binding z-score was 5.78. In the case of ACTGACAGGTGAGTGAAGGTAACTCAGCTGGACG, the PBM binding z-score is reported as 0.153. ACTATTAGTCGACTTAGGGCAACCGATACGACGC gave a PBM binding z-score of -0.446. TCATATAGGTAAATGCTAAGTGAAAGTCCGATCT showed a PBM binding z-score of 1.17. Sequence CCTCGGAGGACGACAGGAGGTCAGAGCTGCCAGA has a PBM binding z-score of 1.8. Work on CCGACTGAGGCAAGGTTACCATAACGCACAGCCA yielded a PBM binding z-score of 0.985. TTACCAAGGTGAAAGGTCGTCGATGCACGCCTTG showed a PBM binding z-score of 5.6. CGAACTAAGTCAAGGACAGTGAATCTCCGCACGC gave a PBM binding z-score of -0.228. Work on CGTCTAAGGTCAGAGAGGTCAGTGAATGCCGAGT yielded a PBM binding z-score of 5.48. For TGAATGAGGTGATAAGATCAGGGAACGTTGCAAA, the PBM binding z-score was 1.08. With CCTAGCAGGCCAGGGTCACTGAAGCATTTCGCTT the PBM binding z-score was 3.35. Sequence TTATATAGGTAAACAGGTGAAAGTCCGTAAGTTA has a PBM binding z-score of 3.31. Work on TAGCCTAGGTCCGATCGGGCCAGTATACGCTATA yielded a PBM binding z-score of -0.907. AGAACGAGGGCAGGCTGAGTTGATAGCAGAGTAG showed a PBM binding z-score of 0.187. Work on GCTTACGGGTCAAAGATTATAGCATGAATAGAAT yielded a PBM binding z-score of 5.34. With TCTAGCAGGCCACAGGGTCACTCAAGAGGTACGG the PBM binding z-score was 3.23. In the case of TAGCCTAGGTCACTGGGCCAGTATAGTACGCATC, the PBM binding z-score is reported as 4. TTACCAAGATGAAGGTCGTTGATCCCTCTGTAGA showed a PBM binding z-score of 1.33. GATATAGGGTCAAGGCCAGAGTACGCGTATTGAT gave a PBM binding z-score of 5.82. Work on GCGAATGGGGCAAAGCAGGTTACCATAAGGTTGG yielded a PBM binding z-score of 1.31.

These sequences were tested on PPARg:RXRa (NR concentration 180 nM, RXRa partner concentration 90 nM) in the same assay as above.
In short: as §1
In the case of TCTTGTAGATCAAGCAGGTTAATAAAGCCTGAGT, the PBM binding z-score is reported as -0.267. In the case of CCAGACAGGTGAAAGGTACCTCAGTCTGGTACGC, the PBM binding z-score is reported as 3.4. CGTCCAAGGGCATAGGAGGTCAGTGAAGACAGAT gave a PBM binding z-score of 1.15. For CAAACTAGGTCACGATAGGTCAAAGTCGAATGAC, the PBM binding z-score was 9.76. TCTCGGAGGACACCAAGGTCAGAGCTTTCCAGAG showed a PBM binding z-score of 0.127. In the case of TCATATAGGTAAAGGTGAAAGGCGAACGATATGA, the PBM binding z-score is reported as 4.29. CGAACGAGGGCATGAGTTGATCGCAAATGCCGAT was tested, and the PBM binding z-score was 1.22. GCTCCTAGGTCAACTGATGGTCAGCTAAAGCTCG was tested, and the PBM binding z-score was 2.53. Sequence AGTCAAAGTTCATCTAGCTAACGTAAGATATGCT has a PBM binding z-score of 6.14. Sequence TTTCCAAGGTGAGCTGAGGTCGTTGATCCAACTC has a PBM binding z-score of 0.0102. CCTAGCAGGCCAATCTGGGTTACTCAAGGCTTGA was tested, and the PBM binding z-score was 0.194. TCTGCTAGGTCAGTAGGTCAGCTAACGAGCTGCC gave a PBM binding z-score of 4.84. CGTCCAAGGTCAAGGACAGTGAAAGAGACTCGAA gave a PBM binding z-score of 5.12. CTCAAAAGGTCGTGCTCAGGTGAGTATACCAAAC gave a PBM binding z-score of 3.14. ACTAGAAGGCCAAGTTTGGGTCACTCAAACAAAG gave a PBM binding z-score of 0.293. For GCAGACAGGTGAGACGCAGGTAACTCAGGGTGGC, the PBM binding z-score was 0.374. ACTAGCAGGCCAAGGGTCAATCAAGATTAGTCCG showed a PBM binding z-score of 8.14. With AGTGAAAGTTCATCTAGGTAACGTAAGATATGCT the PBM binding z-score was 5.39. CAAACTAGGTCACAGGAAGGTCAAAGTCCGCATG was tested, and the PBM binding z-score was 9.73. Sequence CGTCCAACGTCAATGCTAGGTCAGTGAAAGCATT has a PBM binding z-score of -0.0757. AATGCAGGGTCACTAGGCCAGAGTAGGTACGAAT showed a PBM binding z-score of 7.48. In the case of ACTGACAGGTGAGTGAAGGTAACTCAGCTGGACG, the PBM binding z-score is reported as 0.398. ACTATTAGTCGACTTAGGGCAACCGATACGACGC showed a PBM binding z-score of 0.825. With TCATATAGGTAAATGCTAAGTGAAAGTCCGATCT the PBM binding z-score was 0.762. CCTCGGAGGACGACAGGAGGTCAGAGCTGCCAGA showed a PBM binding z-score of 0.288. Work on CCGACTGAGGCAAGGTTACCATAACGCACAGCCA yielded a PBM binding z-score of 0.898. For TTACCAAGGTGAAAGGTCGTCGATGCACGCCTTG, the PBM binding z-score was 9.29. In the case of CGAACTAAGTCAAGGACAGTGAATCTCCGCACGC, the PBM binding z-score is reported as 0.372. Sequence CGTCTAAGGTCAGAGAGGTCAGTGAATGCCGAGT has a PBM binding z-score of 4.02. For TGAATGAGGTGATAAGATCAGGGAACGTTGCAAA, the PBM binding z-score was 0.727. Work on CCTAGCAGGCCAGGGTCACTGAAGCATTTCGCTT yielded a PBM binding z-score of 0.613. With TTATATAGGTAAACAGGTGAAAGTCCGTAAGTTA the PBM binding z-score was 5.61. With TAGCCTAGGTCCGATCGGGCCAGTATACGCTATA the PBM binding z-score was -0.184. Work on AGAACGAGGGCAGGCTGAGTTGATAGCAGAGTAG yielded a PBM binding z-score of 0.64. For GCTTACGGGTCAAAGATTATAGCATGAATAGAAT, the PBM binding z-score was 6.3. TCTAGCAGGCCACAGGGTCACTCAAGAGGTACGG was tested, and the PBM binding z-score was 2.19. TAGCCTAGGTCACTGGGCCAGTATAGTACGCATC showed a PBM binding z-score of 5.05. TTACCAAGATGAAGGTCGTTGATCCCTCTGTAGA showed a PBM binding z-score of 0.406. GATATAGGGTCAAGGCCAGAGTACGCGTATTGAT gave a PBM binding z-score of 6.29. GCGAATGGGGCAAAGCAGGTTACCATAAGGTTGG showed a PBM binding z-score of 0.647.
